Compound activity (PubChem)
This is a sample that favours compounds with a hit; in the whole collection about 2.2% have one here.
LDHA block – blocks human lactate dehydrogenase A. P00338. purified LDHA, NADH/diaphorase-resazurin fluorescence; hits give low values. activity change, % (values are at about 110 or 230 µM). 480,000 tested, 0.15% active; in the data active = activity change below about -30%; inconclusive = mostly about -25% to -30%
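Resorufin fluorescence (ex540/em590), read at 0 and 20 min after diaphorase/resazurin addition, reports the NADH left after a 5 min room-temperature reaction of 2 nM human LDH5 with 0.06 mM NADH and 0.2 mM pyruvate.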
ATXN viability – viability counter-screen for ATXN expression inhibitors. AID 651635. S2 cells (HEK-293 line with an ATXN2-luciferase reporter) viability, CellTiter-Fluor protease fluorescence, 24 h. Potency, µM (top dose mostly 56.7 µM), usual class: cytotoxic. 400,000 tested, 0.49% active; note: nearly all actives have a fitted effect of over 40% in size
HepG2 tox – kills HepG2 cells in TGF-b inhibitor counter-screen; HepG2 CAGA-GFP viability, ATP luminescence, 18 h; Potency, µM (titrated, usually from 46.1 µM), actives largely listed as cytotoxic; 410,000 tested, 0.76% active; AID 588856
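HepG2 CAGA-GFP cells (1000/well, DMEM with 1% FBS) received compound, then TGF-beta at 500 pg/mL final, and were incubated 18 hours at 37 degrees C. Viability was read by CellTiter-Glo luminescence. Media-only wells were set as complete cell-killing and DMSO as no toxicity.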
ATXN2 expr inh – ATXN2 expression inhibition. Potency, µM (titrated, usually from 57 µM), usual class: inhibitors. AID 1745845. 360,000 tested, 0.72% active. HEK-293 ATXN2-luciferase reporter, luminescence, 24 h; note: nearly all actives have a fitted effect of over 55% in size
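ATXN2-luciferase reporter cells (luciferase flanked by upstream and downstream ATXN2 gene portions) were treated 24 h at 37 °C with compounds at up to 57 uM. SteadyGlo luminescence gave expression; GF-AFC fluorescence gave viability.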
mIDH1 inhibitor – human IDH1 R132H inhibition | Potency, µM (doses to about 76.6 µM), most hits filed as inhibitors | IDH1-R132H enzyme, NADPH consumption, diaphorase/resazurin fluorescence | 390,000 tested, 0.093% active | AID 602179; note: nearly all actives have a fitted effect of over 65% in size
Target sequence (O75874 whole entry R132H, stated change not applied): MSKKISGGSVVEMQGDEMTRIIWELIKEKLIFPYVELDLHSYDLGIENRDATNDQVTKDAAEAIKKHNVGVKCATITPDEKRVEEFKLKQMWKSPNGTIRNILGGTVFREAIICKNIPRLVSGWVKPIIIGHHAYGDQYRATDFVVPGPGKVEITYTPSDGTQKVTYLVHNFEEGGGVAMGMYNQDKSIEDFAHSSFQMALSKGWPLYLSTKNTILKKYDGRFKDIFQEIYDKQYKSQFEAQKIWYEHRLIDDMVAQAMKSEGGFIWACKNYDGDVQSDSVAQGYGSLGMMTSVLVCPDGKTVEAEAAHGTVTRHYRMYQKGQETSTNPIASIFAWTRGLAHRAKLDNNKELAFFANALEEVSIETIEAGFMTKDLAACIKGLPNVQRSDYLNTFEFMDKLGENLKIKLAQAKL
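IDH1-R132H (0.5 ug/mL) preincubated 30 min with compound, then NADPH (0.016 mM) and alpha-KG (2 mM) added; 80 min at RT, pH 7.5. Remaining NADPH coupled via diaphorase/resazurin to fluorescence (540/590 nm); concentration-response curves normalized to no-enzyme control.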
TGFb inhibitor – inhibitors of TGF-b signaling | HepG2 CAGA-GFP TGF-b/SMAD3 reporter, GFP fluorescence, 18 h; TGF-beta stimulated, 500 pg/mL final | Potency, µM (series often up to 46.1 µM), most hits filed as inhibitors | 410,000 tested, 1.2% active; note: nearly all actives have a fitted effect of over 65% in size
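Using HEPG2 CAGA-GFP reporter cells at 1000 cells/well, we pinned test compounds, stimulated with recombinant TGF-beta (500 pg/mL final) and measured total well GFP after 18 h.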
SKNSH spheroid – kills SK-N-SH neuroblastoma spheroids in orthogonal 3D test; shares compounds with ATXN2 expr inh; SK-N-SH 3D spheroid viability, PI/Hoechst imaging, 72 h; Potency, µM (top dose mostly 30.7 µM), usual class: inhibitors; 65 tested, 70% active; AID 1347135
SJGBM2 3D viab – lowers viability of SJ-GBM2 3D spheroids. SJ-GBM2 3D spheroid viability, PI/Hoechst imaging, 72 h. 65 tested, 80% active. Potency, µM (titrated, usually from 30.7 µM), usual class: inhibitors. shares compounds with ATXN2 expr inh
Daoy spheroid – Daoy 3D spheroid viability loss; shares compounds with ATXN2 expr inh; Daoy 3D spheroid viability, PI/Hoechst imaging, 72 h; Potency, µM (series often up to 30.7 µM), actives largely listed as inhibitors; 65 tested, 50% active
TC32 3D casp – caspase activation in TC32 3D spheroids, orthogonal test. 65 tested, 30% active. AID 1347138. shares compounds with ATXN2 expr inh. TC32 3D spheroids, caspase-3/7 fluorescence imaging, 24 h. Potency, µM (highest dose often 30.7 µM), usual class: inhibitors
TC32 3D tox – reduced viability of TC32 3D spheroids, orthogonal test; Potency, µM (top dose mostly 30.7 µM), actives largely listed as inhibitors; 65 tested, 60% active; AID 1347139; shares compounds with ATXN2 expr inh; TC32 3D spheroid viability, PI/Hoechst imaging, 72 h
MG63 spheroid – kills MG-63 (6-TG R) spheroids in orthogonal 3D test; 65 tested, 50% active; Potency, µM (titrated, usually from 30.7 µM), hits mostly inhibitors; MG-63 (6-TG R) 3D spheroid viability, PI/Hoechst imaging, 72 h; shares compounds with ATXN2 expr inh
RD 3D tox – kills RD rhabdomyosarcoma spheroids in orthogonal 3D test; shares compounds with ATXN2 expr inh; RD rhabdomyosarcoma 3D spheroid viability, PI/Hoechst imaging, 72 h; Potency, µM (top dose mostly 30.7 µM), most hits filed as inhibitors; 65 tested, 50% active; AID 1347141
Numbers stand for hits; - = inactive; ? = inconclusive; . = not tested or not shown. Unless noted, calls come from the whole dose curve; as a rule, active = well fitted curve in the direction sought with a large enough effect; inconclusive = small, poorly fitted or top-dose-only effect, or another doubt; inactive = no such curve, though single readings can be large; an effect the other way counts as inactive or inconclusive.

SMILES	LDHA block	ATXN viability	HepG2 tox	ATXN2 expr inh	mIDH1 inhibitor	TGFb inhibitor	SKNSH spheroid	SJGBM2 3D viab	Daoy spheroid	TC32 3D casp	TC32 3D tox	MG63 spheroid	RD 3D tox
CCOc1cc2c(cc1OCC)-n1cccc1C(c1ccc(C)cc1C)NC2 (stereo not drawn)	-	?	-	?	-	?	.	.	.	.	.	.	.
C[C@@H]1C[C@@H]([C@H](O)CC2CC(=O)NC(=O)C2)C(=O)[C@@H](C)C1	-	?	-	1.26µM	-	1µM	?	1.02µM	?	-	?	?	?
CCOP(=S)(OCC)Oc1cc(C)oc(=O)c1	-	-	-	.	-	-	.	.	.	.	.	.	.
CCN(CC)CCNC(=O)c1c(O)c2ccccc2n(Cc2ccccc2)c1=O	-	?	-	-	-	-	.	.	.	.	.	.	.
